We go through 36 molecules from PubChem BioAssay (NCI).

What all share (assay): NCI-60 one-dose screen, 48 h (100 = growth as untreated, 0 = no growth, -100 = all killed)
Common to all, as to conditions: 10 µM unless noted

In assay [1] the test system is T-47D breast.
Assay [2] relates to BT-549 breast.
The subject of assay [3] is MDA-MB-435 melanoma.
Assay [4] has as its system SW-620 colon.
Assay [5] concerns HCT-116 colon.
In assay [6] the test system is HCC-2998 colon.
Assay [7] has as its system KM12 colon.
Assay [8] concerns MCF7 breast.

Structures are written as SMILES. Compounds without any hit were thinned out: in the full panel of roughly 83,000, 20% have a hit.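 Cell lines were cultured in 96-well plates, exposed to a single compound concentration, and assessed for percent growth 48 hours later.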 A number with no mark means an inactive call. The source made the active and inactive calls. Rule for the calls: active = growth percent below 10; inactive = the rest.

As to `O=C(C(=O)N1CCOCC1)c1cn(CCCn2cc(C(=O)C(=O)N3CCOCC3)c3ccccc32)c2ccccc12`, the growth was 94.7% in assay [1]; 104% in assay [2]; 111% in assay [3]; 115% in assay [4]; 98.4% in assay [5]; 108% in assay [6]. Also, the growth in assay [7] was 110%.
For `FC(F)(F)c1cc(-c2nnc3n2N=C(N2CCCC2)CS3)cc(C(F)(F)F)c1`, the growth in assay [1] is 64%; in assay [3], 96.8%; in assay [4] it was 95.9%; in assay [8] it was 95.3%; in assay [5] it was 42.5%; in assay [7], 89.2%.
Turning to `[N-]=[N+]=NCc1cccc(/C(O)=C/C(=O)C(=O)O)c1`, the growth in assay [1] is 86.6%; in assay [2], 113%; in assay [3], 140%; in assay [4], 94.9%; in assay [5], 91.3%; in assay [6], 88.5%. The growth in assay [7] is 97.4%.
Regarding `NC(=O)c1cc(Cl)ccc1NC(=O)c1ccccc1-c1ccccc1`, the growth is 26.9% in assay [1]; -63.7% (active) in assay [3]; 27.4% in assay [4]; 25.4% in assay [8]; 23.2% in assay [5]; 49.3% in assay [6]. For the same molecule, in assay [7], the growth is 16.9%.
Take `NS(=O)(=O)c1ccc(N2CC(c3nc4ccccc4[nH]3)CC2=O)cc1` (stereo not given): the growth in assay [1] was 88.8%; in assay [3], 104%; in assay [4] it was 104%; in assay [8], 94.9%; in assay [5], 104%; in assay [6], 99.1%. Further, the growth in assay [7] was 97.6%.
Take `COc1cnc2c(c1)C(=O)c1c-2n(CCCNC(C)C)c(=O)c2cc(F)ccc12`: the growth in assay [1] was -11.5% (active); in assay [2], -17.9% (active); in assay [3], -6.52% (active); in assay [4], -8.49% (active); in assay [5], -76.5% (active); in assay [6], -49.8% (active). In assay [7], the growth is -17.7% (active).
`COc1ccc([N+](=O)[O-])c(S(=O)(=O)c2ccc(Cl)cc2)n1`: the growth in assay [1] was 65.2%; in assay [3], 40.9%; in assay [4] it was 14.4%; in assay [8] it was 18.1%; in assay [5], 20.9%; in assay [6], 104%. Moreover, the growth in assay [7] is 97.7%.
As to `Cc1ccc(OCC(=O)Nc2ccc(Oc3ccccc3)cc2)c([N+](=O)[O-])n1`, the growth in assay [1] is 23.4%; in assay [2], 98.5%; in assay [3], 96.7%; in assay [4] it was 96.8%; in assay [5], 69.8%; in assay [6] it was 81.1%. Moreover, the growth in assay [7] was 93.8%.
As to `O=c1c2c(=NCCCN3CCCC3)cc3c(=O)n(CCCN4CCCC4)c(=O)c4c(NCCCN5CCCC5)cc(c(O)n1CCCN1CCCC1)c2c4-3`, the growth in assay [1] was -6.25% (active); in assay [2] it was -29.9% (active); in assay [3] it was -62.4% (active); in assay [4], -3.24% (active); in assay [5], 2.72% (active); in assay [6], -43.1% (active). Besides, the growth in assay [7] is 0.818% (active).
As to `COc1ccc(NC(=O)c2ccccc2-c2ccccc2)c(C(N)=O)c1`, the growth in assay [1] was 34%; in assay [3] it was -22.6% (active); in assay [4], 24.7%; in assay [5], 27%; in assay [6] it was 76.7%; in assay [7], 19.2%.
On to `CC(C)CNc1nc(N=[N+]=[N-])nc(NCC(C)C)n1`, for which the growth was 48.6% [100 µM] in assay [1]; 56.9% [100 µM] in assay [2]; 55.6% [100 µM] in assay [3]; 81.9% [100 µM] in assay [4]; 42.9% [100 µM] in assay [5]; 79.4% [100 µM] in assay [6]. Besides, the growth in assay [7] was 53.6% [100 µM].
Consider `COc1cccc(C=Nc2cc(C(C)C)c(O)cc2C)c1O`, for which the growth in assay [1] is 51.7%; in assay [2] it was 101%; in assay [4] it was 105%; in assay [8], 92.5%; in assay [5], 99.1%; in assay [6], 115%. Moreover, the growth in assay [7] was 109%.
`Cc1cc(=O)oc2cc(OCCn3c(C)nn(-c4ccc(Cl)cc4)c3=O)ccc12`: the growth is 47.4% in assay [1]; 56.7% in assay [2]; -38.6% (active) in assay [3]; 15.8% in assay [8]; 15.1% in assay [5]; 46.7% in assay [6]. Also, the growth in assay [7] is 31.4%.
Turning to `COc1ccc(NC(=O)[C@@H]2C[C@H]2c2ccccc2)c(C(N)=O)c1`, the growth in assay [1] was 91.1%; in assay [3] it was 51.8%; in assay [4], 90.9%; in assay [8], 97.7%; in assay [5] it was 108%; in assay [6], 94.7%. Besides, in assay [7], the growth is 87.4%.
On to `CCOC(=O)N1CCC(N=C2CSc3nnc(-c4cc(C(F)(F)F)cc(C(F)(F)F)c4)n3N2)CC1`, for which the growth in assay [1] was 34%; in assay [3], 24.9%; in assay [4], 36.2%; in assay [8], 13.6%; in assay [5] it was -10.9% (active); in assay [7], 34.5%.
For `COc1ccc(-c2cc(-c3cccnc3)nc3sc(C(=O)Nc4ccccc4)c(N)c23)cc1OC`, the growth is 55.8% in assay [1]; 76.1% in assay [3]; 85.5% in assay [4]; 65.4% in assay [8]; 50.5% in assay [5]; 80.3% in assay [6]. For the same molecule, the growth in assay [7] is 61.3%.
In the case of `C[C@]12CCC(=O)C=C1CC[C@H]1[C@@H]3C[C@@H](O)[C@](O)(C(=O)CO)[C@@]3(C)C[C@H](O)[C@@]12F`, the growth is 103% in assay [1]; 99.4% in assay [2]; 99.7% in assay [3]; 95.5% in assay [4]; 90.6% in assay [5]; 102% in assay [7].
`Cc1[nH]c(=O)[nH]c(=O)c1CCSSCCc1c(C)[nH]c(=O)[nH]c1=O`: the growth is 96.6% in assay [1]; 105% in assay [2]; 103% in assay [3]; 108% in assay [4]; 101% in assay [5]; 102% in assay [6]. Besides, the growth in assay [7] was 101%.
On to `COc1ccc(-c2cc(-c3cccnc3)nc(S(=O)(=O)CC(=O)Nc3ccc(C)cc3)c2C#N)cc1OC`, for which the growth is 64% in assay [1]; 98.6% in assay [3]; 98.3% in assay [4]; 88.4% in assay [8]; 85.8% in assay [5]; 91.9% in assay [6]. The growth in assay [7] is 95.9%.
Regarding `COc1ccc(CC(=O)Nc2nn3c(-c4cc(C(F)(F)F)cc(C(F)(F)F)c4)nnc3s2)cc1`, the growth in assay [1] was 42.7%; in assay [3], 57.1%; in assay [4], 84.2%; in assay [8], 66.9%; in assay [5], 61.9%; in assay [7], 65.7%.
For the molecule `Nc1nc2c(nnn2Cc2ccc(Cl)c(Cl)c2)c(=O)[nH]1`, the growth in assay [1] was 84.3%; in assay [2], 99.4%; in assay [4], 99.9%; in assay [8], 93.7%; in assay [5], 104%; in assay [6], 116%. Moreover, the growth in assay [7] is 90.2%.
Regarding `O=C1NC(=O)/C(=C\c2ccco2)S1`, the growth in assay [1] was 95.4%; in assay [2] it was 104%; in assay [4] it was 100%; in assay [8] it was 104%; in assay [5], 108%; in assay [6] it was 116%. Also, the growth in assay [7] was 103%.
`O=C(Nc1nn2c(-c3cc(C(F)(F)F)cc(C(F)(F)F)c3)nnc2s1)C1CCCC1`: the growth is 11.6% in assay [1]; 12.5% in assay [3]; 15.5% in assay [4]; 6.67% (active) in assay [8]; -29.7% (active) in assay [5]; 11.1% in assay [7].
Consider `COC(=O)c1cc2oc(/C=N\NC(=O)c3cc4oc(C)c(C)c4[nH]3)cc2[nH]1`, for which the growth was 90.2% in assay [1]; 91.3% in assay [2]; 96.6% in assay [3]; 108% in assay [4]; 101% in assay [5]; 101% in assay [6]. The growth in assay [7] was 108%.
For the molecule `C1=C(Cc2ccccc2)n2cnc3ncnc(c32)S1`, the growth in assay [1] is 29.6%; in assay [3], 26.5%; in assay [4] it was 69%; in assay [8], 20.3%; in assay [5], 57.1%; in assay [6] it was 70.2%. The growth in assay [7] was 69.6%.
As for `COc1cccc(-c2nc3cc(NC(=O)c4ccc(Cl)c(C#N)c4)ccc3o2)c1`, the growth in assay [1] is -20.4% (active); in assay [3], -73.3% (active); in assay [4], 46.9%; in assay [8], 8% (active); in assay [5] it was -92.2% (active); in assay [6], 29.6%. The growth in assay [7] was -51.8% (active).
Regarding `Cc1ccccc1NC(=O)N/C(N)=N/c1nc2ccccc2s1`, the growth in assay [1] was 61.1%; in assay [2] it was -2.9% (active); in assay [3], -11.4% (active); in assay [4], 25.8%; in assay [5], 10.2%; in assay [6], 17.2%. Moreover, the growth in assay [7] was 14.9%.
Regarding `COc1ccc(-c2nnc3c4[nH]cnc4ncn23)c(OC)c1`, the growth in assay [1] is 28.5%; in assay [3], 13.2%; in assay [4], 23.2%; in assay [8], 7.19% (active); in assay [5], 14.8%; in assay [6], 26.3%. Moreover, the growth in assay [7] was 22.5%.
In the case of `Cc1cc(C)cc(S(=O)(=O)n2ccc(-c3ccc4c(c3)CCC(C)(C)O4)n2)c1`, the growth is 58.2% in assay [1]; 93.8% in assay [3]; 88.3% in assay [4]; 81.5% in assay [8]; 77.8% in assay [5]; 88.2% in assay [6]. Moreover, the growth in assay [7] was 82.7%.
Consider `Fc1ccc(-c2nn3c(-c4cc(C(F)(F)F)cc(C(F)(F)F)c4)nnc3s2)cc1`, for which the growth in assay [1] is 51.8%; in assay [3] it was 76.3%; in assay [4] it was 65.8%; in assay [8], 68.7%; in assay [5], -17.3% (active); in assay [7], 77.5%.
As to `CCCCCCCSc1ncnc2[nH]ncc12`, the growth in assay [1] is 51.9%; in assay [2], 88.4%; in assay [4], 61.9%; in assay [8], 81.7%; in assay [5], 62.7%; in assay [6], 119%. Besides, in assay [7], the growth is 83.2%.
Take `O=Nc1c2cccnc2n2nnc3ccc(Cl)cc3c12`: the growth is 12.1% in assay [1]; 70.4% in assay [3]; -67.3% (active) in assay [4]; -10.6% (active) in assay [8]; 0.54% (active) in assay [5]; 93.1% in assay [6]. Besides, the growth in assay [7] is 25.2%.
Consider `COc1ccc(-n2cnc3cc(C(=O)N4CCCCC4)ccc32)cc1`, for which the growth in assay [1] is 91%; in assay [3] it was 102%; in assay [4] it was 104%; in assay [8], 103%; in assay [5], 98.3%; in assay [6], 104%. In assay [7], the growth is 107%.
Take `COc1ccc(NC(=O)c2ccc(-c3ccccc3)cc2)c(C(N)=O)c1`: the growth was 88.6% in assay [1]; 98.5% in assay [3]; 110% in assay [4]; 96.6% in assay [8]; 106% in assay [5]; 102% in assay [6]. Further, the growth in assay [7] was 99.2%.
For `O=C(c1ccc(Cl)cc1)c1ccc(Cl)cc1`, the growth in assay [1] was 101%; in assay [3] it was 107%; in assay [4] it was 103%; in assay [8] it was 104%; in assay [5], 110%; in assay [6] it was 96.7%. In assay [7], the growth was 110%.
For `COc1ccc(C2=NN(C=O)C(c3cccc(Nc4ccnc5cc(Cl)ccc45)c3)C2)cc1` (stereo not given), the growth in assay [1] is 25.1%; in assay [2], 1.59% (active); in assay [3], 11.7%; in assay [4], 24.8%; in assay [5], 12%; in assay [6], 57.8%. For the same molecule, in assay [7], the growth was 27.4%.
